Data: the supplement of paper PMC3414501
Structures can show the parent of a compound that is named as a salt.

Columns and labels:
[1] = tested on: S. cerevisiae SK1 pCDA2-eGFP (USY613), sporulating; assay: CDA2-GFP sporulation assay sensitivity score (z-score vs DMSO controls); higher = stronger inhibition of sporulation, active = hit call of the paper;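 note: active if sensitivity score above 5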
[2] = tested on: S. cerevisiae NKY1551 his4x/his4B, sporulating; assay: HIS4 meiotic recombination assay sensitivity score (z-score vs DMSO controls); higher = stronger inhibition of sporulation/recombination, active = hit call of the paper;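 note: active if sensitivity score above 5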
[3] = tested on: S. cerevisiae AD1-9 (efflux-pump deficient), vegetative growth in YPD; assay: growth sensitivity score (doubling time z-score vs DMSO controls); higher = slower growth, strongly negative scores also mark growth inhibition (complete suppression), active = hit call of the paper
How it was run: (§1)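 Optical density of Saccharomyces cerevisiae cultures in microtiter plates was followed every 15 min for 24 hours after seeding at an OD600 of 0.065. Eight solvent-only wells were run per experiment. Growth sensitivity scores were found by subtracting the solvent-only mean from the compound mean and dividing by the solvent-only standard deviation.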

[4] = tested on: S. cerevisiae BY4741 (wild-type), vegetative growth in YPD; assay: as above
How it was run: as §1

Row | SMILES | CDA2-GFP sporulation assay sensitivity score [1] | HIS4 meiotic recombination assay sensitivity score [2] | growth sensitivity score [3] | growth sensitivity score [4]
1 | O=C(O)COCCN1CCN([C@H](c2ccccc2)c2ccc(Cl)cc2)CC1 [Levocetirizine] (stock concentration (mM, diluted 1:100): 10.7) | -2.92 (inactive) | -0.24 (inactive) | -1.54 (inactive) | -0.8 (inactive)
2 | C[C@]12CCC(=O)C=C1CC[C@@H]1[C@@H]2C(=O)C[C@@]2(C)[C@H]1CC[C@]2(O)C(=O)CO [Cortisone] (stock concentration (mM, diluted 1:100): 10) | 2.53 (inactive) | -0.95 (inactive) | 0.78 (inactive) | -0.57 (inactive)
3 | CN1CCN2c3ncccc3Cc3ccccc3C2C1 (centres undefined) [Mirtazapine] (stock concentration (mM, diluted 1:100): 10) | 12.7 (inactive) | 3.31 (inactive) | 2.89 (active) | -0.03 (inactive)
4 | CNCC[C@H](Oc1cccc2ccccc12)c1cccs1 [Duloxetine hydrochloride] (stock concentration (mM, diluted 1:100): 8.9) | 16.3 (active) | 7.17 (active) | 33.3 (active) | 21.8 (active)
5 | Cc1ncc([N+](=O)[O-])n1CC(O)CCl (centres undefined) [Ornidazole] (stock concentration (mM, diluted 1:100): 10) | -0.66 (inactive) | -0.66 (inactive) | -0.62 (inactive) | -2.78
6 | O=C(O)CCc1nc(-c2ccccc2)c(-c2ccccc2)o1 [Oxaprozin] (stock concentration (mM, diluted 1:100): 10) | -0.84 (inactive) | -0.23 (inactive) | 5.72 (active) | 0.61 (inactive)
